# In PubChem BioAssay (NCATS):
# Several values for one entry are separate records, joined by “and”; a condition that tells them apart may be missing. Equal values may be shown once. Inconclusive results are not listed. Entries that show only a call come without a potency. Activity calls are given as the source filed them. Unless noted, calls come from the whole dose curve.
# Assays:
# [1] = target: Ubiquitin carboxyl-terminal hydrolase 1 (Homo sapiens) (UniProt O94782); assay: Inhibitors of USP1/UAF1: Pilot qHTS (AID 504865; active = well fitted inhibition curve with a large enough effect;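 note: rhodamine fluorescence freed from ubiquitin-rhodamine substrate followed over time; top concentration of the series differs between compounds; nearly all actives have a fitted effect of over 35% in size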)
# Sequence of Ubiquitin carboxyl-terminal hydrolase 1 (Homo sapiens) (O94782 whole entry, looked up): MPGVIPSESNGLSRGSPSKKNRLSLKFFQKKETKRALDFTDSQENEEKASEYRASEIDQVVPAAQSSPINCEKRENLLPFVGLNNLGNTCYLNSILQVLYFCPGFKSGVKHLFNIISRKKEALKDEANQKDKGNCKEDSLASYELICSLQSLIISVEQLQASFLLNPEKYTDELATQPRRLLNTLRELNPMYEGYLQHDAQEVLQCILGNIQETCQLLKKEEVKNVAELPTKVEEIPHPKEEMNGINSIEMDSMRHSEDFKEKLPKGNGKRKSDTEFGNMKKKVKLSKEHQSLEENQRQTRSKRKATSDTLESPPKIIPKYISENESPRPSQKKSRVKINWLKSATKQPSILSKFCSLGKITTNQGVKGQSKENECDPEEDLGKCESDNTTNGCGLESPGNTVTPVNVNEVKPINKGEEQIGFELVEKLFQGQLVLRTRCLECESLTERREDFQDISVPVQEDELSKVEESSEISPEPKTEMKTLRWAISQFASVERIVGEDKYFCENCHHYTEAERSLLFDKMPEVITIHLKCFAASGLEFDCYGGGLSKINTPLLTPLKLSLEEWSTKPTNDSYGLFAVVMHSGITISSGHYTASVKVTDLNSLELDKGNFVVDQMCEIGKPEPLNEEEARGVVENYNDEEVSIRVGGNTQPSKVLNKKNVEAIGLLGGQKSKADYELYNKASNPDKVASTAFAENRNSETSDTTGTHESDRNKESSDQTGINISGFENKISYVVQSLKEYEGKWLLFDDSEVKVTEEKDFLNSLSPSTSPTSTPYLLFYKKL
# Summary of the method: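 1nM USP1/UAF1 + cpd, 15 min RT; start w/ Ub-Rho 150nM final; kinetic FL 480/540 nm, 6 reads q60 s. Buffer 50mM HEPES pH 7.8, 0.5mM EDTA, 1mM TCEP, 0.01% Tween-20, 0.1 mg/ml BSA.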
# [2] = target: Estrogen receptor (Homo sapiens) (UniProt P03372); assay: qHTS assay for small molecule antagonists of estrogen receptor alpha signaling (AID 588513; active = well fitted curve in the direction sought with a large enough effect in the signal ratio, with a control signal flat, not every such curve was filed as active; the % refers to the signal ratio)
# Sequence of Estrogen receptor (Homo sapiens) (P03372 whole entry, looked up): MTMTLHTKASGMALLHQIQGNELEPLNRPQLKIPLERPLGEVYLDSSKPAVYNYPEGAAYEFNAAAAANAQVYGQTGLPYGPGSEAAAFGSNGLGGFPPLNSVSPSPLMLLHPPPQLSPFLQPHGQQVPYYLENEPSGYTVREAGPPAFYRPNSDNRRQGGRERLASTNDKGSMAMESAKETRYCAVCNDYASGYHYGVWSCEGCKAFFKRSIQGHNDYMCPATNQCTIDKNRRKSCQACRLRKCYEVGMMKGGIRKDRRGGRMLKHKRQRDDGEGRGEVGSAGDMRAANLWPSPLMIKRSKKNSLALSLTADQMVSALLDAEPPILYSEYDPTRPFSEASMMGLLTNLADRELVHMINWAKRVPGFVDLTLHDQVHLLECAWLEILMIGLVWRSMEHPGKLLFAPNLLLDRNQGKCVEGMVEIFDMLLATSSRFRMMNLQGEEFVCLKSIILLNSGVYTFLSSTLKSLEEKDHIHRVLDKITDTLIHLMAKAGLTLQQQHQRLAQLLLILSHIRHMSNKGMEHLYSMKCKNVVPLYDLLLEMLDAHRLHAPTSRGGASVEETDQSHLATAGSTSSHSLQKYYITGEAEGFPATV
# Summary of the method: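 Beta-lactamase reporter, antagonist mode, HEK 293 GripTite cells; 0.5nM E2 stimulus, 18 h, 37 C; CCF4 dye 2 h RT; fluorescence. IC50 and efficacy from Hill fits, normalized to E2 and DMSO.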
# [3] = target: Estrogen receptor (Homo sapiens) (UniProt P03372); assay: qHTS assay for small molecule agonists of estrogen receptor alpha signaling (AID 588514); note: nearly all actives have a fitted effect of over 70% in size
# Summary of the method: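 Cells were plated at 5000/well, incubated 4 hrs at 37 C, dosed with compound titration series, incubated 18 hrs at 37 C, loaded with CCF4 dye for 2 hrs at RT, then fluorescence was read.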
# [4] = qHTS assay for small molecule antagonists of peroxisome proliferator-activated receptor delta signaling (AID 588535; active = well fitted inhibition curve with a large enough effect in the signal ratio, with a control signal flat, not every such curve was filed as active; the % refers to the signal ratio;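 for max response: cells co-treated with a PPAR-delta agonist as stimulator during compound exposure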); settings: HEK293T PPARd-UAS-bla, beta-lactamase FRET ratio, 18 h; 460 nm channel
# Summary of the method: (§1)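 Antagonist-mode beta-lactamase reporter (GeneBLAzer PPAR-delta-UAS-bla) in HEK293T cells, 2% charcoal/dextran FBS, 4000 cells/well. Compound titrations, 18 h at 37 C; CCF4 ratio read, IC50 and efficacy from Hill fits.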
# [5] = target: Peroxisome proliferator-activated receptor delta (Homo sapiens) (UniProt Q03181); assay: as above
# Sequence of Peroxisome proliferator-activated receptor delta (Homo sapiens) (Q03181 whole entry, looked up): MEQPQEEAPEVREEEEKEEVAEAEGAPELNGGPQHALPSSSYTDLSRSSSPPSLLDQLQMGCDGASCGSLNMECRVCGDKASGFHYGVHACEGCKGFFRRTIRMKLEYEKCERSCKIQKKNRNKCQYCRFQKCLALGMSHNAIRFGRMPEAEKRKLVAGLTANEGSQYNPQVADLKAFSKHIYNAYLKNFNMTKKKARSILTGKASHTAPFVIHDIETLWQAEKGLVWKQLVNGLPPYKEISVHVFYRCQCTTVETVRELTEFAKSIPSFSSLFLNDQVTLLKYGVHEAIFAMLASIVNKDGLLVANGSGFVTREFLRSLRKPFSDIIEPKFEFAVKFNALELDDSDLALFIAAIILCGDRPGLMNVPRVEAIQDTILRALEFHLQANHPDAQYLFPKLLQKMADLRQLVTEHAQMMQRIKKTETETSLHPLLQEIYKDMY
# Summary of the method: as §1
# [6] = target: Peroxisome proliferator-activated receptor gamma (Homo sapiens) (UniProt P37231); assay: qHTS assay for small molecule agonists of peroxisome proliferator-activated receptor gamma signaling (AID 588536; active = well fitted curve in the direction sought with a large enough effect in the signal ratio, with a control signal flat, not every such curve was filed as active; the % refers to the signal ratio)
# Sequence of Peroxisome proliferator-activated receptor gamma (Homo sapiens) (P37231 whole entry, looked up): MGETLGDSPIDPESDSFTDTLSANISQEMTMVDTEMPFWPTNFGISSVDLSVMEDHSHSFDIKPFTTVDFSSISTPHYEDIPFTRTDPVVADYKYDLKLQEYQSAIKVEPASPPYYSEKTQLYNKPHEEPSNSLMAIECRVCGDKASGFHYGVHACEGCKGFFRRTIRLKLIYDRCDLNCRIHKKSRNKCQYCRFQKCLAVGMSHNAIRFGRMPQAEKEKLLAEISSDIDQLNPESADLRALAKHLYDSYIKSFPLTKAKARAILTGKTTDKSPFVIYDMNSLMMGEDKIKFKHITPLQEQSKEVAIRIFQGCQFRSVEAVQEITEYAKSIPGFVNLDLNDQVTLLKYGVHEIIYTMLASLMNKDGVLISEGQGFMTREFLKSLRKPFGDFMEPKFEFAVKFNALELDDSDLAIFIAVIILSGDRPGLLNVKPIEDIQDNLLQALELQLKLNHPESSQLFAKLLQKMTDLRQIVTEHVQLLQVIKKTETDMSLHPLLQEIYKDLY
# Summary of the method: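 PPAR-gamma-UAS-bla HEK293 cells in medium with 1% charcoal/dextran-treated FBS were exposed to compounds for 16 h at 37 C. Beta-lactamase activity was read with CCF4 substrate (405 nm excitation, 460/530 nm emission).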
# [7] = qHTS assay for small molecule agonists of retinoid X receptor alpha signaling (AID 588544); settings: HEK293T RXRa-UAS-bla, beta-lactamase reporter, 18 h; 530 nm emission
# [8] = target: Retinoic acid receptor RXR-alpha (Homo sapiens) (UniProt P19793); assay: as above
# Sequence of Retinoic acid receptor RXR-alpha (Homo sapiens) (P19793 whole entry, looked up): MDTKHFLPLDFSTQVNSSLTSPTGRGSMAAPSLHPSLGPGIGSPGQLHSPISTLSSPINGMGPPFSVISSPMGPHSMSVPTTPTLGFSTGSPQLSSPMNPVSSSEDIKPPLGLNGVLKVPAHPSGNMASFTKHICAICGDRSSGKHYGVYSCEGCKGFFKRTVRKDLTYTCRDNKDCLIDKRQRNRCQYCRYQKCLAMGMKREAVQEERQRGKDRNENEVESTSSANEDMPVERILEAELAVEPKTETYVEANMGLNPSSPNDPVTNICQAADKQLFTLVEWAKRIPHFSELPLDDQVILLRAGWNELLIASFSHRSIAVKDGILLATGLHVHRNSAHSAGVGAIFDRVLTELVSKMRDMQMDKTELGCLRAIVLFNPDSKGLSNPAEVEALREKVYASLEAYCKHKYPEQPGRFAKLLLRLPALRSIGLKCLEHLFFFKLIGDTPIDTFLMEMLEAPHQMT
# [9] = target: Thyroid hormone receptor beta (Homo sapiens) (UniProt P10828); assay: qHTS assay for small molecule agonists of thyroid hormone receptor beta signaling (AID 588545)
# Sequence of Thyroid hormone receptor beta (Homo sapiens) (P10828 whole entry, looked up): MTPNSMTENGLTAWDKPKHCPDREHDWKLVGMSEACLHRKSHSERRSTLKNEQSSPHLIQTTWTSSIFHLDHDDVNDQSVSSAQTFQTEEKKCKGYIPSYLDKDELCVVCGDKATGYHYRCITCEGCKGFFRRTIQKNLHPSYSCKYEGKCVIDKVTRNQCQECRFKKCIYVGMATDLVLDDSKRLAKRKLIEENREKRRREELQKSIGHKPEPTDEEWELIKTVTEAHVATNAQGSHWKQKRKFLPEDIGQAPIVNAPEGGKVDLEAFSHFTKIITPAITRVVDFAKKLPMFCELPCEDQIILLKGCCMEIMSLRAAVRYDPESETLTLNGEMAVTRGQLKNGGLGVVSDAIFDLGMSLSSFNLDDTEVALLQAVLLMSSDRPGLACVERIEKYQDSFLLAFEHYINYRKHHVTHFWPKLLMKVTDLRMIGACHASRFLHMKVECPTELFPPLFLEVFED
# Summary of the method: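 TR-UAS-bla GripTite HEK 293 cells (2500/well, medium with 2% charcoal/dextran FBS) were treated in agonist mode for 18 h at 37 C, titrated. Beta-lactamase was read by CCF4 ratio after 2 h; normalized to 10 nM T3 (100%) and DMSO, Hill-fitted for EC50 and efficacy.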
# [10] = qHTS assay for small molecule antagonists of retinoid X receptor alpha signaling (AID 588546; active = well fitted inhibition curve with a large enough effect in the signal ratio, with a control signal flat, not every such curve was filed as active; the % refers to the signal ratio;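 note: cells stimulated with 9-cis-retinoic acid as agonist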); settings: HEK293T RXRa-UAS-bla, beta-lactamase ratio, antagonist mode; measured here: W530 green channel, cytotoxicity proxy
# Summary of the method: (§2)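 Beta-lactamase reporter inhibition, read as CCF4 fluorescence ratio (ex 405, em 460/530 nm) after 2 h at RT. HEK293T UAS-bla cells, 2500/well, were stimulated with 9-cis-RA at 500 or 100 nM final alongside test compound for 18 h at 37 C.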
# [11] = target: Retinoic acid receptor RXR-alpha (Homo sapiens) (UniProt P19793); assay: as above; settings: HEK293T RXRa-UAS-bla, beta-lactamase ratio, antagonist mode
# Summary of the method: as §2
# [12] = target: Glucocorticoid receptor (Homo sapiens) (UniProt P04150); assay: qHTS assay for small molecule agonists of glucocorticoid receptor signaling (AID 588532; active = well fitted curve in the direction sought with a large enough effect in the signal ratio, with a control signal flat; the % refers to the signal ratio); settings: HeLa MMTV-bla, beta-lactamase ratio, agonist, 18 h; stronger effect = higher value; percent of dexamethasone control, DMSO zero
# Sequence of Glucocorticoid receptor (Homo sapiens) (P04150 whole entry, looked up): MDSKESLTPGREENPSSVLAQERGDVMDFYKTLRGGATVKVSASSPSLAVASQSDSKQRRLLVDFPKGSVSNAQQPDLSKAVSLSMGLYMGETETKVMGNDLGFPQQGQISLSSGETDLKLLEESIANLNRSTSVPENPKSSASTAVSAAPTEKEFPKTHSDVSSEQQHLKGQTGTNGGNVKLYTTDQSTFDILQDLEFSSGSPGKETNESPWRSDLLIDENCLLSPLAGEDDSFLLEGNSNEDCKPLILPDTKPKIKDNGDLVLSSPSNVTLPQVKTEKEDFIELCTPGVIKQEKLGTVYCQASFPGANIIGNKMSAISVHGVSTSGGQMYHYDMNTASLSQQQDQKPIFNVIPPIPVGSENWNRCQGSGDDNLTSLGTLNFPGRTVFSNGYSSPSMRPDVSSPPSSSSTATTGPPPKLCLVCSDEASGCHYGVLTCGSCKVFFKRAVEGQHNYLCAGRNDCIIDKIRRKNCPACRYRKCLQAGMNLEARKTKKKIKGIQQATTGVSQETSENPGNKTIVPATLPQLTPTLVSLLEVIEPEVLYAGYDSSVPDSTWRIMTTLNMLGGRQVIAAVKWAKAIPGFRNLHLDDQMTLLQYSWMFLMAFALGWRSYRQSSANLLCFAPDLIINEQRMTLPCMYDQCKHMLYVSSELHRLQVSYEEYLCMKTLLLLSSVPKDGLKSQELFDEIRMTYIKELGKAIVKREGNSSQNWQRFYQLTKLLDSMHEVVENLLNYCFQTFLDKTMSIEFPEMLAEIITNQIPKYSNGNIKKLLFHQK
# Summary of the method: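 Cells were plated and rested 3-5 h at 37 C, compounds were added in titration and incubated 18 h, then CCF4 substrate was loaded for 2 h at RT before reading blue/green fluorescence. EC50 came from Hill-equation fitting.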
# [13] = target: Glucocorticoid receptor (Homo sapiens) (UniProt P04150); assay: qHTS assay for small molecule antagonists of glucocorticoid receptor signaling (AID 588533; active = well fitted inhibition curve with a large enough effect in the signal ratio, with a control signal flat, not every such curve was filed as active; the % refers to the signal ratio)
# Summary of the method: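 Antagonist-mode qHTS: compound titrations added to GRE-bla HeLa cells, then dexamethasone 2 nM final; 18 h, 37 C. CCF4 FRET fluorescence normalized to dexamethasone and DMSO; IC50 from Hill fit.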
# [14] = target: Vitamin D3 receptor (Homo sapiens) (UniProt P11473); assay: qHTS assay for small molecule antagonists of vitamin D receptor signaling (AID 588541);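 note: receptor activated by calcitriol during compound treatment; series mostly up to about 77 µM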
# Sequence of Vitamin D3 receptor (Homo sapiens) (P11473 whole entry, looked up): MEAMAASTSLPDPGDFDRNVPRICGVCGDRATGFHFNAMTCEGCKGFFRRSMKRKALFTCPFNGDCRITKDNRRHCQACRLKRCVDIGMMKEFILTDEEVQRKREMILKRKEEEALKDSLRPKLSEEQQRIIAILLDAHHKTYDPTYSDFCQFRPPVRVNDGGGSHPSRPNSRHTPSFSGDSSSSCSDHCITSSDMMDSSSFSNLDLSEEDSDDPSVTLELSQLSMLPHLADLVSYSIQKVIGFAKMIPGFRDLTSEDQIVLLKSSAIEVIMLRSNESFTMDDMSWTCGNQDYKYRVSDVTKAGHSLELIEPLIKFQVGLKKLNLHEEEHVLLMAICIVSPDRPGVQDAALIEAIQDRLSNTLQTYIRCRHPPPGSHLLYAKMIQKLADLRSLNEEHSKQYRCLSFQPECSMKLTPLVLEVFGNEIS
# Summary of the method: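 VDR-UAS-bla HEK293T cells in 2% charcoal-stripped FBS were stimulated with 1-alpha,25-dihydroxyvitamin D3 (3 nM final) plus compound for 16 h at 37 C. The beta-lactamase CCF4 readout was normalized to 50 nM agonist and DMSO, and Hill fits gave IC50.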
# [15] = target: Vitamin D3 receptor (Homo sapiens) (UniProt P11473); assay: qHTS assay for small molecule agonists of vitamin D receptor signaling (AID 588543)
# Summary of the method: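 β-lactamase reporter, VDR-UAS-bla HEK293T, agonist mode. Cells plated 5 h at 37 °C, compound titration 16 h at 37 °C, CCF4 dye 2 h RT, ratio 460/530 nm. Hill fit → EC50, efficacy vs 50 nM 1α,25-(OH)2D3.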
# [16] = target: Bile acid receptor (Homo sapiens) (UniProt Q96RI1); assay: qHTS assay for small molecule antagonists of farnesoid X receptor signaling (AID 588526)
# Sequence of Bile acid receptor (Homo sapiens) (Q96RI1 whole entry, looked up): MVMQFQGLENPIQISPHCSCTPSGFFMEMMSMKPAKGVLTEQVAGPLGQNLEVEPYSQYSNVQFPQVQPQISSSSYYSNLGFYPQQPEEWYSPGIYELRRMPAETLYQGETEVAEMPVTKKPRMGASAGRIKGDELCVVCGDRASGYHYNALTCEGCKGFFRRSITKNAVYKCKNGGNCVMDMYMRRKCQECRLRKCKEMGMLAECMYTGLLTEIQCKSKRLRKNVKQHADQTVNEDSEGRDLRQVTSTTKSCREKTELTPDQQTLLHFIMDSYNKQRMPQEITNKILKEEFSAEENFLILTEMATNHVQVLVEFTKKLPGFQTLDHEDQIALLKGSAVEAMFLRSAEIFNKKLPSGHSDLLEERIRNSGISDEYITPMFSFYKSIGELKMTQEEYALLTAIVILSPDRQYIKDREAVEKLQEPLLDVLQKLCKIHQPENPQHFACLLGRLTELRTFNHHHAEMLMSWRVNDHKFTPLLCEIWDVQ
# Summary of the method: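 Antagonist mode: titrated compounds tested against chenodeoxycholic acid stimulation (normalized to 50 uM CDCA and DMSO) in GeneBLAzer HEK293T cells for 16 h. Beta-lactamase read by CCF4 fluorescence; IC50 from Hill fits.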
# [17] = target: Peroxisome proliferator-activated receptor gamma (Homo sapiens) (UniProt P37231); assay: qHTS assay for small molecule antagonists of peroxisome proliferator-activated receptor gamma signaling (AID 588537; active = well fitted inhibition curve with a large enough effect in the signal ratio, with a control signal flat, not every such curve was filed as active; the % refers to the signal ratio;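 note: reporter cells co-stimulated with 50 nM rosiglitazone agonist during compound treatment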)
# Summary of the method: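 PPARγ-UAS-bla HEK293 cells (3000/well) in 1% charcoal/dextran-stripped FBS are treated with compound, then stimulated with 50 nM rosiglitazone for 16 h at 37 °C. Read-out is CCF4 β-lactamase fluorescence after 2 h at RT. IC50 comes from Hill fits normalised to rosiglitazone and DMSO.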
SMILES,Potency [1],outcome [2],outcome [3],max response [4],outcome [5],outcome [6],max response [7],outcome [8],outcome [9],max response [10],max response [11],activation [12],outcome [13],outcome [14],outcome [15],outcome [16],outcome [17]
CCCC(O)C(CC)CO (stereo unspecified),inactive,inactive,inactive,2.27%,inactive,inactive,-0.667%,inactive,inactive,-4.1%,8.72% (inactive),–,–,–,–,–,–
Cc1ccc(C(C)C)c(O)c1,inactive,inactive,–,-0.969%,inactive,inactive,-0.0487%,inactive,inactive,-9.5%,-24.5% (inactive),-10.5% (inactive),inactive,inactive,inactive,–,–
Cc1cccc(Nc2ccccc2C(=O)O)c1C,inactive,–,–,–,–,–,–,–,inactive,–,–,–,inactive,–,–,–,–
Cc1cc(C)nc(NS(=O)(=O)c2ccc(N)cc2)n1,inactive,–,–,18.4% and -14.9%,inactive,inactive,-3.23% and 6.31%,inactive,inactive,1.53% and -6.64%,-0.622% (inactive) and -18.2% (inactive),5.22% (inactive) and 0.742% (inactive),inactive,–,–,inactive,–
CCCCCC(N)=O,inactive,–,–,-31.8%,inactive,inactive,-21.2%,inactive,inactive,-2.91%,-2.1% (inactive),–,–,inactive,inactive,–,inactive
O=C1C(c2[nH]c3ccccc3c2O)=Nc2ccccc21,–,–,–,32.9%,inactive,–,16.9%,inactive,inactive,0.17%,9.96% (inactive),5.37% (inactive),inactive,–,–,inactive,–
O=C1c2cccc(O)c2C(=O)c2c(O)cccc21,inactive,–,–,–,–,–,–,–,–,–,–,–,–,–,inactive,–,inactive
CC(=O)NS(=O)(=O)c1ccc(N)cc1,inactive,inactive,inactive,26.9%,inactive,–,-19.7%,inactive,inactive,-14.4%,16.1% (inactive),-1.25% (inactive),inactive,inactive,inactive,–,–
O=C(OOC(=O)c1ccccc1)c1ccccc1,inactive,inactive,inactive,–,–,inactive,-15.8%,inactive,inactive,-16.7%,10.6% (inactive),6.15% (inactive),inactive,–,–,–,inactive
